This experiment has as its target Glucose transporter (Leishmania mexicana) (UniProt O61059). As to the kind of experiment: ST_JUDE_LEISH: Cytotoxicity at 2uM final concentration against transgenic Leishmania Mexicana promastigotes LmGT2 that are glucose transport deficient and complemented with the L. Mexicana glucose transporter 2. Activity is measured by DNA content using SYBR green in vitro. In kind it is functional.
For the compound `O=S(=O)(c1ccccc1)C1CC1`, the inhibition is -0.5%.
For `CC(C)Cn1c(N)cc(=O)n(C)c1=O`, the inhibition was 3.72%.
Next, `Cc1cccc(Cl)c1S(=O)(=O)N1CCCCC(c2ccc(C(F)(F)F)cc2)=N1`: 3.77%.
For the compound `C#CCCOc1ccc2ccccc2c1CNCCCCCCNCc1c(OCCC#C)ccc2ccccc12`, the inhibition is -0.13%.
Take `Cc1cc2c(NC(=O)NC3CCN(CCc4cccc(Cl)c4)CC3)cccc2cn1`: the inhibition was -3.28%.
Take `O=C(CSc1nc2ccccc2c(=O)n1C1CC1)Nc1cc(C(F)(F)F)ccc1Cl`: the inhibition came out at 2.43%.
The value for `Nc1cccc(CNCc2ccc(-c3cccc(-c4nc5ccccc5[nH]4)c3)cc2)c1` was -0.54%.
The value for `Cc1nc2nc(N)nc(N)c2c(C)c1Cc1c(Cl)cccc1Cl` was 7.3%.
The value for `CNCCNCc1cccc(-c2ccc(-c3nc4cc(C(F)(F)F)ccc4[nH]3)s2)c1` was 1.39%.
On to `Cc1ncccc1C(=O)Nc1cccc(-c2cccc(-c3nc4cccc(C)c4[nH]3)c2)c1`, for which the inhibition came to 1.05%.
`Cc1ccccc1C1CCN(C2CCC(NC(=O)c3csc(-c4cccc(Cl)c4)n3)CC2)CC1` (configuration not stated): the inhibition stood at 8.46%.
Next, `Cc1nc(C)c(-c2ccc(Cl)cc2)c(O)c1I`: 2.3%; `CCOc1ccc2nc(NC(=O)c3csnn3)sc2c1`: -1.06%.
The value for `CCN(CC)CCN(CCCc1ccc(-c2ccc(C(F)(F)F)cc2)cc1)C(=O)Cn1c(CCc2cccc(F)c2F)nc(=O)c2ccccc21` was 2.33%; that for `Cc1cc(Nc2nc(Nc3cccc(Cl)c3)nc3ccccc23)n[nH]1` was 9.22%; that for `CCCNCc1ccc(-c2ccc(CN(C(=O)c3nn(-c4ccccc4)nc3C)C3CC3)cc2)nc1` was 0.38%.
Next, `O=C(/C=C/c1cc(C(F)(F)F)ccc1F)NCCCCCN1CCC(c2c[nH]c3ccccc23)CC1`: 0.28%.
